# From PubChem BioAssay (NCI)
# The panel holds about 83,000 compounds, 20% with a hit somewhere; the sample as a whole holds those more often.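 Cell lines were cultured in 96-well plates, exposed to a single compound concentration, and assessed for percent growth 48 hours later.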 Unmarked numbers belong to inactive results. The source made the active and inactive calls. How the source made its calls: active means growth percent below 10; inactive means the rest.
# Assays:
# Test in all cases: NCI-60 one-dose screen, 48 h (100 = growth as untreated, 0 = no growth, -100 = all killed)
# Conditions in all cases: 10 µM unless noted
# [1] = tested on: T-47D breast
# [2] = tested on: BT-549 breast
# [3] = tested on: MDA-MB-435 melanoma
# [4] = tested on: SW-620 colon
# [5] = tested on: MCF7 breast
# [6] = tested on: HCT-116 colon
# [7] = tested on: HCC-2998 colon
# [8] = tested on: KM12 colon
Structure (SMILES),growth [1],growth [2],growth [3],growth [4],growth [5],growth [6],growth [7],growth [8]
N[C@@H]1CCC[C@H]1NCCCCN1C(=O)c2cccc3cccc(c23)C1=O,86.3%,78.9%,83.3%,38%,70%,50.3%,60.1%,63.5%
O=C(CCl)N1c2cccc3cccc(c23)N(C(=O)CCl)C1c1cn(-c2ccccc2)nc1-c1cccc([N+](=O)[O-])c1,87.7%,98.5%,84.2%,35.4%,51.6%,37.3%,104%,101%
Nc1c(-c2nc3ccc(Br)cc3c(=O)[nH]2)nnn1-c1ccccc1,78.3%,63.1%,72.2%,88.1%,78.7%,48.2%,80.6%,61.6%
C=C1C(=O)O[C@H]2[C@H]1CC/C(COC(=O)/C=C\C(=O)NCc1ccc(Cn3c(=O)sn(CCCI)c3=O)cc1)=C\CC[C@@]1(C)O[C@@H]21,-48.3% (active),-56.2% (active),-83.8% (active),-76.3% (active),-53.5% (active),-48.8% (active),-77.8% (active),-77% (active)
CNC1(C#N)CCN(Cc2ccccc2)CC1,5.3% (active),203%,95.4%,105%,102%,106%,106%,103%
CCCCNCC(=O)Nc1ccc(C(=O)OCC)cc1,96.8%,92.5%,105%,105%,98.4%,86.4%,100%,103%
Cc1nn(Cc2ccccc2)cc1C(=O)Nc1sc2c(c1C(N)=O)CCC(=O)C2,10.5%,10.4%,16.7%,13.4%,13.6%,6.74% (active),80.6%,13.5%
Cl.Fc1c[c-]c(-c2ccccn2)c(F)c1.[Pt].c1ccc(P(c2ccccc2)C([PH+](c2ccccc2)c2ccccc2)[PH+](c2ccccc2)c2ccccc2)cc1,27.7%,26.6%,12.9%,14.7%,4.74% (active),8.7% (active),24.6%,11.4%
N#C/C(=C\c1ccc(Br)cc1)n1nnc2ccccc21,24%,-1.46% (active),-38.4% (active),-19.9% (active),14.2%,-44.2% (active),-30.8% (active),1.67% (active)
O=C(/C=C/C12c3ccccc3C(c3ccccc31)C1C(=O)NC(=O)C12)c1ccc(Cl)cc1 (stereo not drawn),39.9%,9.59% (active),-19.4% (active),-3.94% (active),10.6%,-27.8% (active),-67% (active),-36.6% (active)
CNC(=O)NCC1OC(n2cnc3c(NC(=O)Nc4ccccc4)ncnc32)C2OC(C)(C)OC12 (stereo not drawn),74.7%,71.7%,101%,91.1%,85.4%,81.1%,95.5%,89.9%
CN(C)CN1CCN(c2ccc3nc(-c4ccc5nc(-c6ccc(C(F)(F)F)cc6)[nH]c5c4)[nH]c3c2)CC1,61.4%,86.2%,40.9%,27%,9.58% (active),23.8%,84.7%,26.5%
OC(CBr)c1ccnc2ccccc12 (stereo not drawn),89.1%,92%,100%,104%,96.3%,90.7%,103%,99.3%
C[C@@H]1C(=O)N(C[C@H](Cc2ccccc2)N(Cc2ccccc2)Cc2ccccc2)[C@]1(Cc1ccccc1)C(=O)OC(C)(C)C,47.4%,85.7%,76.5%,63.7%,50.6%,40.6%,84.5%,62.4%
C=CC(=O)N[C@@H](Cc1ccc(-c2cc(Cl)cc(Cl)c2)cc1)[C@@H](O)[C@H](O)C(=O)O,96.1%,91.9%,102%,101%,93.5%,91.5%,87.3%,102%
N#Cc1cnn2c(-c3ccc(Cl)cc3)nc(NC3CC3)nc12,82.4%,94.2%,96.8%,103%,78%,93.8%,101%,98.2%
CN1CCN(CCCOc2ccc3nc(Nc4cc(Cl)cc(Cl)c4)ccc3c2)CC1,-68.6% (active),-43.2% (active),-87.1% (active),-82.1% (active),-89.2% (active),-78.2% (active),-89.2% (active),-88.7% (active)
Cn1cc(-c2ccc3nc(-c4ccc(CC(=O)Nc5cc(C(C)(C)C)no5)cc4)cnc3c2)cn1,26% [30 µM],53.3% [30 µM],26.2% [30 µM],34.5% [30 µM],87.1% [30 µM],15.3% [30 µM],47.3% [30 µM],6.95% [30 µM] (active)
O=C(NCCOCCOCCNc1cccc2c1C(=O)N(C1CCCNC1=O)C2=O)c1cc2c(o1)C(=O)c1ccccc1C2=O (stereo not drawn),14.9%,-94.7% (active),-94.1% (active),-6.93% (active),-63.3% (active),0.0602% (active),-56.2% (active),-14.2% (active)
Cc1c(C)c2c(c(C)c1NC(=O)/C=C\C(=O)O)CCC(C)(CCCC(C)CCCC(C)CCCC(C)C)O2 (stereo not drawn),54.5%,-58.5% (active),50.9%,30%,51.2%,4.08% (active),79.8%,29.2%
CCOc1cccnc1/C=N/NC(N)=S,71.8%,51.6%,58.2%,40.8%,28.8%,32.6%,52.7%,36.2%
Cc1cc(Cc2cc(C)cc(C(C)(C)C)c2O)c(O)c(C(C)(C)C)c1,9.69% (active),74.1%,52.2%,39.8%,12.8%,8.68% (active),31.6%,29.8%
CCOC(=O)C(=CNc1ccccc1[N+](=O)[O-])C(=O)OCC,90%,103%,111%,99.5%,92.9%,100%,96.1%,106%
COC(=O)CCCNC(=O)C(=O)c1c(O)c(O)c(C(C)C)c2cc(C)c(-c3c(C)cc4c(C(C)C)c(O)c(O)c(C(=O)C(=O)NCCCC(=O)OC)c4c3O)c(O)c12,4.43% (active),8.07% (active),13%,19.2%,10.9%,-30.9% (active),29.5%,8.55% (active)
CC1(C)N=C(N)N=C(N)N1c1cccc(CN)c1,102%,94.6%,104%,98.4%,95.9%,91.3%,100%,101%
CCOc1ccc(-c2nc3ccc(-c4nc5ccc(N6CCN(C)CC6)cc5[nH]4)cc3[nH]2)cc1OCC,15.2%,-29.5% (active),-2.53% (active),0.486% (active),7.04% (active),-3.06% (active),-15.9% (active),43%
